Experiment [1] concerns the target Bile acid receptor (Homo sapiens) (UniProt Q96RI1). In words: qHTS assay for small molecule antagonists of farnesoid X receptor signaling (AID 588526). Also: % is scaled to controls: 0 for no effect and ±100 for the full control effect. The procedure, abridged: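 Beta-lactamase reporter antagonist mode: HEK293T FXR-UAS-bla cells, titrated compound, CDCA stimulation, 16 h 37 C, CCF4 dye 2 h RT. Data normalized to CDCA 50 uM and DMSO; Hill-fit IC50.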
A general note: In qHTS, concentration-response curves come from the screen itself.

The target in experiment [2] is Glucocorticoid receptor (Homo sapiens) (UniProt P04150). In words: qHTS assay for small molecule agonists of glucocorticoid receptor signaling (AID 588532; active = well fitted curve in the direction sought with a large enough effect in the signal ratio, with a control signal flat; the % refers to the signal ratio;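 also: 100% = dexamethasone at 0.1 µM and 0% = DMSO only wells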). Conditions: HeLa MMTV-bla, beta-lactamase ratio, agonist, 18 h; activation: stronger effect = higher value, percent of dexamethasone control, DMSO zero. The procedure, abridged: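 Quantitative HTS using CellSensor MMTV-bla HeLa cells in charcoal/dextran-treated serum; compounds tested up to 92 uM. After 18 h at 37 C, CCF4 dye reported reporter induction.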

Experiment [3] addresses Peroxisome proliferator-activated receptor delta (Homo sapiens) (UniProt Q03181). In words: qHTS assay for small molecule agonists of peroxisome proliferator-activated receptor delta signaling (AID 588534).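 Also: 0% = DMSO basal wells and 100% = positive control agonist at 10 µM.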 The procedure, abridged: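 Cells carrying a PPAR-delta beta-lactamase reporter were treated with compounds for 18 h at 37 °C in agonist mode. CCF4 fluorescence was read after 2 h; EC50 and efficacy from Hill fits.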

Experiment [4] in a line: qHTS assay for small molecule antagonists of peroxisome proliferator-activated receptor delta signaling (AID 588535).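 Also: cells co-treated with a PPAR-delta agonist as stimulator during compound exposure.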 Conditions: HEK293T PPARd-UAS-bla, beta-lactamase FRET ratio, 18 h; 460 nm channel. An outline of the steps: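 HEK293T PPAR-delta-UAS-bla cells, 4000/well, 2% charcoal/dextran FBS; 5 h 37 C; cpd titration; 18 h 37 C; CCF4 2 h RT; FI 460/530 nm; Hill fit → IC50, efficacy.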

Experiment [5] addresses Vitamin D3 receptor (Homo sapiens) (UniProt P11473). In words: qHTS assay for small molecule antagonists of vitamin D receptor signaling (AID 588541).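 Also: receptor activated by calcitriol during compound treatment; series mostly up to about 77 µM; % is scaled to controls: 0 for no effect and ±100 for the full control effect.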 The procedure, abridged:
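Antagonist-mode beta-lactamase reporter assay: HEK293T VDR-UAS-bla cells were exposed to titrated compound alongside 1-alpha,25-dihydroxyvitamin D3 at 3 nM final for 16 h. Values were normalized to the 50 nM agonist control and DMSO basal, with IC50 and efficacy from Hill equation fits.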

For experiment [6] the target is unchanged. In words: qHTS assay for small molecule agonists of vitamin D receptor signaling (AID 588543).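 Also: 0% = DMSO basal and 100% = reference agonist control.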 An outline of the steps: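 β-lactamase reporter, VDR-UAS-bla HEK293T, agonist mode. Cells plated 5 h at 37 °C, compound titration 16 h at 37 °C, CCF4 dye 2 h RT, ratio 460/530 nm. Hill fit → EC50, efficacy vs 50 nM 1α,25-(OH)2D3.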
The target in experiment [7] is Retinoic acid receptor RXR-alpha (Homo sapiens) (UniProt P19793). In words: qHTS assay for small molecule agonists of retinoid X receptor alpha signaling (AID 588544).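 Also: 0% = DMSO basal wells and 100% = reference agonist.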
Experiment [8] can be described thus: qHTS assay for small molecule antagonists of retinoid X receptor alpha signaling (AID 588546; active = well fitted inhibition curve with a large enough effect in the signal ratio, with a control signal flat, not every such curve was filed as active; the % refers to the signal ratio; also: potency is read from the fitted curve at half-maximal effect). As to conditions: HEK293T RXRa-UAS-bla, beta-lactamase ratio, antagonist mode; measured here: W530 green channel, cytotoxicity proxy. The procedure, abridged:
(§1)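 Beta-lactamase reporter inhibition, read as CCF4 fluorescence ratio (ex 405, em 460/530 nm) after 2 h at RT. HEK293T UAS-bla cells, 2500/well, were stimulated with 9-cis-RA at 500 or 100 nM final alongside test compound for 18 h at 37 C.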

Experiment [9] deals with Retinoic acid receptor RXR-alpha (Homo sapiens) (UniProt P19793). The description is as above. As to conditions: HEK293T RXRa-UAS-bla, beta-lactamase ratio, antagonist mode. The procedure, abridged: as §1
Experiment [10] concerns the target Thyroid hormone receptor beta (Homo sapiens) (UniProt P10828). In words: qHTS assay for small molecule antagonists of thyroid hormone receptor beta signaling (AID 588547; active = well fitted inhibition curve with a large enough effect in the signal ratio, with a control signal flat, not every such curve was filed as active; the % refers to the signal ratio;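 also: cells stimulated with 0.4 nM T3 agonist during compound exposure; series mostly up to about 77 µM; % is scaled to controls: 0 for no effect and ±100 for the full control effect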). As to conditions: TR-UAS-bla HEK293, beta-lactamase ratio, antagonist mode, 18 h. The procedure, abridged:
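Inhibition of T3-driven (0.4nM final) beta-lactamase reporter activity was measured over 0.59 nM to 92 uM compound after 18 h at 37 C. The cells were GripTite HEK293 TR-UAS-bla in charcoal/dextran-stripped serum, with CCF4 ratio read-out and IC50 from Hill fits.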

Experiment [11] in a line: qHTS assay for small molecule activators of the p53 signaling pathway (AID 651743; active = well fitted activation curve with a large enough effect in the signal ratio, not every such curve was filed as active; the % refers to the signal ratio; also: series mostly up to about 92 µM; % of control where 0% means no effect). As to conditions: HCT-116 p53RE-bla, beta-lactamase FRET ratio, 16 h; activation: stronger effect = higher value. The procedure, abridged:
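Read-out is fluorescence intensity from the LiveBLAzer B/G FRET substrate, added for 2 hours at room temperature after HCT-116 p53RE-bla cells had been incubated with compounds for 16 hours at 37 C.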

Experiment [12] can be described thus: qHTS assay for environmental chemicals that activate the Aryl hydrocarbon Receptor (AhR) signaling pathway (AID 651777; active = well fitted curve in the direction sought with a large enough effect; an effect the other way counts as inactive or inconclusive; also: % of control where 0% means no effect; nearly all actives have a fitted effect of over 15% in size). As to conditions: 1A2-DRE human hepatoma cells, luciferase, 24 h; activation: stronger effect = higher value. The procedure, abridged:
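Human hepatoma 1A2-DRE cells, stably carrying a dioxin response element and CYP1A2 promoter driving luciferase, were exposed to compounds for 24 hr at 37 C and 5% CO2. Luciferase signal was then read after 30 min One-Glo at room temperature.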

The target in experiment [13] is Peroxisome proliferator-activated receptor alpha (Homo sapiens) (UniProt Q07869). In words: qHTS assay for small molecule agonists of the peroxisome proliferator-activated receptor alpha (PPARalpha) signaling pathway (AID 651778; active = well fitted curve in the direction sought with a large enough effect; an effect the other way counts as inactive or inconclusive; also: % of control where 0% means no effect). Conditions: PathHunter PPARalpha complementation, chemiluminescence, 6 h; max response: stronger effect = higher value. The procedure, abridged:
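Chemiluminescence from complemented enzyme reported PPARalpha activation in cells after 6 hr of compound treatment at 37 C. The detection reagent was incubated for 60 min at room temperature, and compounds were scored as agonists.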

The nature of experiment [14]: qHTS assay for small molecule agonists of the antioxidant response element (ARE) signaling pathway measured by Nrf2-dependant transcriptional activity (AID 720636; active = well fitted curve in the direction sought with a large enough effect in the repeat runs; an effect the other way counts as inactive or inconclusive; also: % of control where 0% means no effect). An outline of the steps:
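ARE-luc HepG2 cells carrying an Nrf2-responsive luciferase reporter were plated in medium with 1% dialyzed FBS, left 6 hr at 37 C to attach, then exposed to compound for 16 hr. Luciferase luminescence was read after ONE-Glo addition.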

A short description of experiment [15]: qHTS assay for small molecule agonists of the antioxidant response element (ARE) signaling pathway measured by Nrf2-dependant transcriptional activity - cell viability counter screen (AID 720653; active = well fitted curve in the direction sought with a large enough effect in the repeat runs; an effect the other way counts as inactive or inconclusive; also: % is scaled to controls: 0 for no effect and ±100 for the full control effect). As to conditions: ARE-bla HepG2 viability, CellTiter-Glo ATP luminescence, 16 h; max response: stronger effect = lower value. An outline of the steps:
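Cytotoxicity counter screen: intracellular ATP quantified by CellTiter-Glo luminescence in the same ARE-bla HepG2 plates, after 16 h compound exposure and a 2 h beta-lactamase substrate step.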

The nature of experiment [16]: qHTS assay for cell viability of HEK293 cells (AID 743288; active = well fitted curve in the direction sought with a large enough effect; an effect the other way counts as inactive or inconclusive; also: % is scaled to controls: 0 for no effect and ±100 for the full control effect; nearly all actives have a fitted effect of over 50% in size). Conditions: ATP luminescence (CellTiter-Glo), 18 h; max response: stronger effect = lower value. An outline of the steps: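 Environmental chemicals tested in qHTS format against parental HEK293 cells; 18 h treatment, 37 C; read-out ATP luminescence (CellTiter-Glo), 30 min RT development.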
The nature of experiment [17]: qHTS assay for cell viability of the p53RE-bla HCT-116 cell line (AID 743292; active = well fitted curve in the direction sought with a large enough effect; an effect the other way counts as inactive or inconclusive; also: % is scaled to controls: 0 for no effect and ±100 for the full control effect; nearly all actives have a fitted effect of over 55% in size). An outline of the steps:
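CellSensor p53RE-bla HCT-116 cells, 4,000/well, preincubated 5 h at 37 C, then exposed to compounds in DMSO for 16 h at 37 C. Viability read as CellTiter-Glo luminescence (intracellular ATP) after 30 min at room temperature.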

The target in experiment [18] is Bile acid receptor (Homo sapiens) (UniProt Q96RI1). In words: qHTS assay for small molecule agonists of farnesoid X receptor signaling (AID 588527).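 Also: series mostly up to about 77 µM; 0% = vehicle basal and 100% = reference agonist.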 As to conditions: HEK293T FXR-UAS-bla, beta-lactamase ratio, 16 h; activation: stronger effect = higher value. An outline of the steps:
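Read-out: beta-lactamase reporter fluorescence with CCF4 substrate in GeneBLAzer FXR-UAS-bla HEK293T cells, after 16 h compound exposure at 37 C. Response scaled between DMSO basal (0%) and chenodeoxycholic acid at 100 uM (100%).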

The target of experiment [19] is Thyroid hormone receptor beta (Homo sapiens) (UniProt P10828). In words: qHTS assay for small molecule agonists of thyroid hormone receptor beta signaling (AID 588545).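 Also: 0% = DMSO only and 100% = 10 nM T3.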 An outline of the steps: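 Beta-lactamase reporter activity under TR response element control is measured in HEK 293 cells after 18 hrs compound exposure. Signal is ratiometric CCF4 fluorescence, 460/530 nm.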

Several values for one entry are separate records, joined by “and”; a condition that tells them apart may be missing. Equal values may be shown once. Results filed as inconclusive are left out. Activity calls are given as the source filed them. Unless noted, calls follow the shape of the full dose curve.

Peroxisome proliferator-activated receptor delta (Homo sapiens), sequence (Q03181 whole entry, looked up): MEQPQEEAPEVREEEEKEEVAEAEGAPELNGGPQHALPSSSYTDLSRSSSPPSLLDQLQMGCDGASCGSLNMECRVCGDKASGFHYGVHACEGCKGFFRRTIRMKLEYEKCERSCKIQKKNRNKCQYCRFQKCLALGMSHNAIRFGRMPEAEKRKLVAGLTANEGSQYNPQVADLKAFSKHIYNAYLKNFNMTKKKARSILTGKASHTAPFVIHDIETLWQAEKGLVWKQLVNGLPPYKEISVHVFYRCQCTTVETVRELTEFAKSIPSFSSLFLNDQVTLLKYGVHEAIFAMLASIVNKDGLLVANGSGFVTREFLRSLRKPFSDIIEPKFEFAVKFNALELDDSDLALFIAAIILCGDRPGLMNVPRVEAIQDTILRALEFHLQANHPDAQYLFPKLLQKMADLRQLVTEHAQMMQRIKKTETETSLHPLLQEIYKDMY
Retinoic acid receptor RXR-alpha (Homo sapiens), sequence (P19793 whole entry, looked up): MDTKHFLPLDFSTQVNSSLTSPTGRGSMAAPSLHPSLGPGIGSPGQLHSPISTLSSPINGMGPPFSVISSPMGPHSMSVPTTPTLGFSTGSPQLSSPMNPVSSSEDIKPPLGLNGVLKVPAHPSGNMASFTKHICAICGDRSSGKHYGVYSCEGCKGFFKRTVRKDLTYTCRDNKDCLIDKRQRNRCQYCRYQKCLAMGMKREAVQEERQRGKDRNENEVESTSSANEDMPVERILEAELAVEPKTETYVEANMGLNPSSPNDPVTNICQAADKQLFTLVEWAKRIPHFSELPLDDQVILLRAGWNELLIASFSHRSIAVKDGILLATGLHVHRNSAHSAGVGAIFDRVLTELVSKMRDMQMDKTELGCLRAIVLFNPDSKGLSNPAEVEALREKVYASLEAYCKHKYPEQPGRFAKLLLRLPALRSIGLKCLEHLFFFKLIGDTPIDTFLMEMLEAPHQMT
Bile acid receptor (Homo sapiens), sequence (Q96RI1 whole entry, looked up): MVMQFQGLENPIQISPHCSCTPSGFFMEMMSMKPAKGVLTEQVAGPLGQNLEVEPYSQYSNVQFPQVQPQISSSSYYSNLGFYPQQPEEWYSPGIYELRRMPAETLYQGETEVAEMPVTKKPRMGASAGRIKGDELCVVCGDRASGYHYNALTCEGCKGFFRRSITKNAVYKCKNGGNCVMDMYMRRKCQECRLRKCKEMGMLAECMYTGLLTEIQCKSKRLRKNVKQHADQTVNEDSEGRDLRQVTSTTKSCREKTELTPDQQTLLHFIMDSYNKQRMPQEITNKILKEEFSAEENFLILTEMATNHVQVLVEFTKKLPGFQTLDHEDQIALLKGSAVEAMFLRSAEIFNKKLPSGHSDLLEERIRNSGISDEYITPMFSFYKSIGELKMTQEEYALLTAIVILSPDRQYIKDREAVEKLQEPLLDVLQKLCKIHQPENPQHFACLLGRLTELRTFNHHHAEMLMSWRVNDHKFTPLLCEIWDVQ
Peroxisome proliferator-activated receptor alpha (Homo sapiens), sequence (Q07869 whole entry, looked up): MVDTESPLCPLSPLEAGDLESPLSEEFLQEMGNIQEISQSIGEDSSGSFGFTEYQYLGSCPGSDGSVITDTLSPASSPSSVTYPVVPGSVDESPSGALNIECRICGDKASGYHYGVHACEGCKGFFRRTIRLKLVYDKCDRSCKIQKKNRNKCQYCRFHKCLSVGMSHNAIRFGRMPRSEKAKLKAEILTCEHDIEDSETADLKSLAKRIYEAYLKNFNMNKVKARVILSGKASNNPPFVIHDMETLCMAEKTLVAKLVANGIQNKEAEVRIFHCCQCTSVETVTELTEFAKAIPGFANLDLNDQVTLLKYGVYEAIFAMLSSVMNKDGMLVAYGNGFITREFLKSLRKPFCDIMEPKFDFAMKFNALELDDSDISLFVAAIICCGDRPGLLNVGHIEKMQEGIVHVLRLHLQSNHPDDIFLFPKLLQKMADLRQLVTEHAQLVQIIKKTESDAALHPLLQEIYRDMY
Thyroid hormone receptor beta (Homo sapiens), sequence (P10828 whole entry, looked up): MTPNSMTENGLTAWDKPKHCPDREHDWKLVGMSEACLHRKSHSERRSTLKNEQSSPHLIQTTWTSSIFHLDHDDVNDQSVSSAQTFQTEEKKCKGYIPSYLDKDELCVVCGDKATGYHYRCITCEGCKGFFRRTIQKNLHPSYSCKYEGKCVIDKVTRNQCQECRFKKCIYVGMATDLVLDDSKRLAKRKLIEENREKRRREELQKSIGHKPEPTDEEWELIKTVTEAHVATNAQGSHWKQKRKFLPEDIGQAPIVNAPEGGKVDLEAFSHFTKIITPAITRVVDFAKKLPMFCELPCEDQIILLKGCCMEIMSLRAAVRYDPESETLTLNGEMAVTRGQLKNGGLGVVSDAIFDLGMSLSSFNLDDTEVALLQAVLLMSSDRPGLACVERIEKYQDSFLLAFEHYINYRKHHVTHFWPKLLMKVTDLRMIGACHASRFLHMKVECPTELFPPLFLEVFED
Glucocorticoid receptor (Homo sapiens), sequence (P04150 whole entry, looked up): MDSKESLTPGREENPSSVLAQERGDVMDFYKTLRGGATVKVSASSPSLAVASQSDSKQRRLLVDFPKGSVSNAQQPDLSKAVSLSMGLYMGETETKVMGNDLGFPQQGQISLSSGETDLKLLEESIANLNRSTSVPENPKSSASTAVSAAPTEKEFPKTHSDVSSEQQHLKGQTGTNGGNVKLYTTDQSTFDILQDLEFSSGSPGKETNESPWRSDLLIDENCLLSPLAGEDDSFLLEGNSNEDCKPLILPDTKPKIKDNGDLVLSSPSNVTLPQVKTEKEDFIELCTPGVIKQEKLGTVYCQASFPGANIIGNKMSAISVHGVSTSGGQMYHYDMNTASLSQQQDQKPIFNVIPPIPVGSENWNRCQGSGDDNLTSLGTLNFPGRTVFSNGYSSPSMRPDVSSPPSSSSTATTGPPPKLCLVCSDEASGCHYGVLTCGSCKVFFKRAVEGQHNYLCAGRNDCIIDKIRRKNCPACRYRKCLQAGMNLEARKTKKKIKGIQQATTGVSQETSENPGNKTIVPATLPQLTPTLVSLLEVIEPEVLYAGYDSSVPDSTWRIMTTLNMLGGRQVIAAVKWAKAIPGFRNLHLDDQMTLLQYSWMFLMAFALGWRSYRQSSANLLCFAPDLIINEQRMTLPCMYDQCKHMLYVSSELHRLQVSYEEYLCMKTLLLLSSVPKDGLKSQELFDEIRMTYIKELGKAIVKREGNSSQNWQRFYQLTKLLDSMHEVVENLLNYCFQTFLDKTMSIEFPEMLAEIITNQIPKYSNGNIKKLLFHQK
Vitamin D3 receptor (Homo sapiens), sequence (P11473 whole entry, looked up): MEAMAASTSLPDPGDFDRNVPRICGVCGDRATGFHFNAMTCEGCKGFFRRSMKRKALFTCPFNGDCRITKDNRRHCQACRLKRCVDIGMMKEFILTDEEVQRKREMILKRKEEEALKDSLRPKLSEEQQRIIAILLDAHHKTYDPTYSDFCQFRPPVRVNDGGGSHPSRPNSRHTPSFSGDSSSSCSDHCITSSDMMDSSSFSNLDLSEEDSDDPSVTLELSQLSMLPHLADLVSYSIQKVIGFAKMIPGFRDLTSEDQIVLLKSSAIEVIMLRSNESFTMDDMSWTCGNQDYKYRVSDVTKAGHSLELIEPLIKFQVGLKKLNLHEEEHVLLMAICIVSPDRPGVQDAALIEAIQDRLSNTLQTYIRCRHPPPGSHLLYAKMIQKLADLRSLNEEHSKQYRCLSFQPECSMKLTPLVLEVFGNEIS

Take `CN1COCN(Cc2cnc(Cl)s2)/C1=N\[N+](=O)[O-]`: the Potency entry in [1], in experiment [5], in [7], in experiment [14] and in [17] was “inactive” in each case. In addition, the activation is -3.49% (inactive) in experiment [2], -3.46% (inactive) in experiment [11] and -0.335% (inactive) in [12]. For the same compound, the outcome in experiment [3] and in experiment [6] was inactive. The max response is -72.6% in experiment [4]; -4.43% in experiment [8]; 2.74% (inactive) in [9]; -1.32% (inactive) in experiment [13]; -21.4% (inactive) in [15]; -0.262% (inactive) in experiment [16]. Further, the activity change % (negative = inhibition) in experiment [10] is -19.4% (inactive).
Take `COc1ccc(C(=O)Nc2ccccc2)cc1[N+](=O)[O-]`: the activation in experiment [18] was -2.07% (inactive).
Consider `CCCCCCCCCCCC(=O)OC`, for which the activation in experiment [18] was 11.1% (inactive).
The same measure, in the same setting: in the case of `CCOCCOCCOCCO` it was 2.46% (inactive); in that of `O=C(O)c1ccccc1[N+](=O)[O-]`, -1.37% (inactive); in that of `CC1CCC2CC1C2(C)C` (stereo not drawn), 3.3% (inactive).
Consider `O=C1c2ccccc2C(=O)C1(O)O`, for which the activation in [18] was 2.64% (inactive).
In the case of `CCC(C)(C)C`, the activation in experiment [18] was -0.224% (inactive).
Turning to `Cc1nc2ccc(Cl)cc2[nH]1`, the activation in experiment [18] is -1.36% (inactive).
Same read-out and setting: in the case of `Cc1ccc(C(C)(C)C)c(O)c1` it was -1.53% (inactive); in that of `CCCCOC(=O)COc1ccc(Cl)cc1Cl`, -5.91% (inactive) and -0.513% (inactive).
Consider `Cc1cc(C)cc(N)c1`, for which the activation in experiment [18] is -1.69% (inactive).
On the same count and under the same terms, with `O=C(O)CN(CCO)CCN(CC(=O)O)CC(=O)O` the figure was -2.73% (inactive); with `Cc1cc2nc(N)sc2cc1C`, 0.811% (inactive).
In the case of `CCCCCCCCCCO`, in [18], the activation is -3.92% (inactive).
In the case of `CCOP(=S)(OCC)SCn1nnc2ccccc2c1=O`, the activation was 3.29% (inactive) in experiment [18], 9.79% (inactive) in [2] and 2.43% (inactive) in experiment [11]. The compound was classed as inactive in experiment [3] and in experiment [6]. Further, the max response in experiment [4] was 7.16%; in experiment [8], 30.8%; in experiment [13] it was -0.264% (inactive); in experiment [15], -19.9% (inactive). Besides, the Potency result in [5], in experiment [19], in experiment [14] and in [17] was “inactive” in each case. The Potency in experiment [9] is 39.8 µM (active). The activity change % (negative = inhibition) in experiment [10] was -2.51% (inactive).
With `CC(=O)O[C@@H]1CC(C)=C2[C@H]1[C@H](C)CC[C@H]2/C=C(\C)C(=O)O`, the activation in experiment [18] is 0.825% (inactive).
With `NC1=NC(S)C2N=CN=C2N1` (stereo not drawn), in [18], the activation is 2.34% (inactive).
As to `Nc1nc2ccccc2[nH]1`, the activation in experiment [18] is 3.95% (inactive).
Still for that read-out and setting: in the case of `S=C1NC=NC2N=CNC12` (stereo not drawn) it was -5.16% (inactive); in that of `N=C1C=CC(=C(c2ccc(N)cc2)c2ccc(N)cc2)C=C1`, 3.86% (inactive); in that of `CC[C@H](C)C1O[C@]2(C=C[C@@H]1C)C[C@@H]1C[C@@H](C/C=C(\C)[C@@H](O[C@H]3C[C@H](OC)[C@@H](O[C@H]4C[C@H](OC)[C@H](NC(C)=O)[C@H](C)O4)[C@H](C)O3)[C@@H](C)/C=C/C=C3\CO[C@@H]4[C@H](O)C(C)=C[C@@H](C(=O)O1)[C@]34O)O2` (stereo partly drawn), 6.91% (inactive).
In the case of `CO[Si](CCCNCCC[Si](OC)(OC)OC)(OC)OC`, the activation in experiment [18] is 1.6% (inactive).
On the same count and under the same terms, with `CC(=O)c1cccc([N+](=O)[O-])c1` the figure was -1.11% (inactive).
As to `CC(C)N(C(=O)SCC(Cl)=C(Cl)Cl)C(C)C`, the activation in experiment [18] is 4.22% (inactive); in experiment [2], 18.5% (inactive); in experiment [11], -5.02% (inactive). Besides, the compound was called inactive in [3] and in experiment [6]. Also, the Potency entry in experiment [5] and in experiment [14] was “inactive” each time. Besides, the max response was 9.5% in experiment [8]; 10.8% (inactive) in experiment [9]; 22.8% (inactive) in experiment [13]; 15.1% (inactive) in experiment [15]; 2.96% (inactive) in [16]. For the same compound, in experiment [10], the activity change % (negative = inhibition) is -15.2% (inactive).
Turning to `Nc1ccc(N=Nc2ccccc2)c(N)c1`, the activation in experiment [18] was -2.91% (inactive).
